Structures can show the parent of a compound that is named as a salt. ± gives the uncertainty stated by the source.
Key:
FLX1 = experiment: cell viability z-score within plate (CellTiter-Glo), mean of 3 biological replicates; higher = higher viability relative to plate (less growth inhibition); conditions: 2 µM; time (hr): 120
Procedure: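 FLX1 fibrolamellar carcinoma cells (DNAJB1-PRKACA fusion), 600 cells/well in 384-well plates, treated with a Selleck kinase inhibitor library (L1200) at 2 uM for 5 days (120 hr); viability by CellTiter-Glo. A z-score was computed within each plate and averaged over three biological replicates.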

[1] = test system: FLX1 + dox-induced PRKAR1A G325D; experiment: difference in log2 fold change of viability vs plate median (dox-induced PRKAR1A G325D minus uninduced); higher = compound less effective when PKA is inhibited; conditions: concentration: not stated (2 or 5 uM); 5 days
Procedure: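 For each plate a log2 fold change vs the plate median was derived, and the values without dox were subtracted from those with dox, averaged over three biological replicates.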

Row | Compound | cell viability z-score within plate (FLX1) | difference in log2 fold change of viability [1]
1 | CCCCCCCCc1ccc(CCC(N)(CO)CO)cc1 [Fingolimod (FTY720) HCl] | 0.096 ± 0.62 | 0.301
2 | Cn1sc(=O)n(Cc2ccccc2)c1=O | 1.12 ± 0.94 | 0.221
3 | Cc1cnc(NC(=O)Nc2cc(Br)c(C)cc2OC[C@@H]2CNCCO2)cn1 | 0.709 ± 0.31 | 1.29
4 | COc1cc2c(c(OC)c1OC)-c1c(cc3c(c1OC)OCO3)CC(C)C(C)C2 (stereo unspecified) [Schisandrin B (Sch B)] | 0.407 ± 0.2 | 0.277
5 | Cc1nc(Nc2n[nH]c3c2CN(C(=O)N[C@H](CN(C)C)c2ccccc2)C3(C)C)c2sccc2n1 | 1.12 ± 0.47 | 0.871
6 | CCCCCCCCCCCCc1ccc(S(=O)(=O)Nc2nncs2)cc1 | 1.17 ± 0.77 | 0.132
7 | CCn1c(N)c(C(=O)NC)c(=O)c2ccc(C#CC(C)(O)COC)nc21 (stereo unspecified) | -1.49 ± 1.7 | 0.0292
8 | Cc1ccc(C(=O)Nc2ccc(CN3CCN(C)CC3)c(C(F)(F)F)c2)cc1C#Cc1cnc2[nH]ncc2c1 [GZD824 Dimesylate] | -0.246 ± 0.26 | 0.11
9 | O=c1cc(N2CCOCC2)oc2c(-c3ccccc3)cccc12 | 0.828 ± 0.37 | 0.224
10 | NCC(=O)Nc1ccc(-n2nc(C(F)(F)F)cc2-c2ccc3c(ccc4ccccc43)c2)cc1 | 0.225 ± 0.2 | 0.186
11 | COc1ccc(S(=O)(=O)N(C(C)=O)c2ccccc2/C=C/c2cc[n+]([O-])cc2)cc1 | 0.21 ± 0.36 | 0.0942
12 | O=C(NCc1ccccc1)c1csc(Nc2ccncn2)n1 [Thiazovivin] | -0.686 ± 0.81 | 0.59
13 | Cc1csc(-c2nnc(Nc3ccc(Oc4ncccc4-c4ccnc(N)n4)cc3)c3ccccc23)c1 | -0.507 ± 1.2 | 0.188
14 | C[C@H](NC(=O)/C(C#N)=C/c1cccc(Br)n1)c1ccccc1 | 0.427 ± 0.59 | -0.381
15 | CNC(=O)c1ccccc1Sc1ccc2c(/C=C/c3ccccn3)n[nH]c2c1 [Axitinib] | 0.834 ± 0.44 | -0.125
16 | O=C(Nc1c[nH]nc1-c1nc2ccc(CN3CCOCC3)cc2[nH]1)NC1CC1 | 0.178 ± 0.39 | 0.115
17 | N[C@@H]1CCCN(c2c(/C=C3\SC(=O)NC3=O)cccc2-c2ccccc2)C1 | 0.166 ± 0.49 | 0.132
18 | O=C1Nc2ccccc2/C1=C1/Nc2ccccc2C1=O [Indirubin] | 1.02 ± 0.66 | 0.211
19 | COc1ccc(CNC(=O)Nc2ncc([N+](=O)[O-])s2)cc1 | 0.771 ± 0.6 | 0.288
20 | CC(C)CCN1c2nc(Nc3cc(F)c(O)c(F)c3)ncc2N(C)C(=O)C1C (stereo unspecified) | -0.812 ± 0.59 | -0.074
21 | FC(F)(F)c1ccc(/C=C/c2nc(COc3ccc(CCCCn4ccnn4)cc3)co2)cc1 [Mubritinib (TAK 165)] | -0.952 ± 0.95 | 0.102
22 | Cc1ccc(F)c(NC(=O)Nc2ccc(-c3cccc4[nH]nc(N)c34)cc2)c1 [Linifanib (ABT-869)] | 0.077 ± 0.57 | 0.386
23 | CN1CCN(c2ccc3nc(-c4c(N)c5c(F)cccc5[nH]c4=O)[nH]c3c2)CC1 [Dovitinib (TKI-258) Dilactic Acid] | 0.322 ± 0.38 | -0.364
24 | Cn1ncc(Cl)c1-c1cc(C(=O)N[C@H](CN)Cc2ccc(F)c(F)c2)oc1Cl | -0.657 ± 0.15 | -0.0579
25 | Cc1cnc(Nc2ccc(OCCN3CCCC3)cc2)nc1Nc1cccc(S(=O)(=O)NC(C)(C)C)c1 | -0.235 ± 0.43 | -0.00786

Row | Compound | cell viability z-score within plate (FLX1) | difference in log2 fold change of viability [1]
26 | Cc1ccc(NC(=O)c2cccc(C(C)(C)C#N)c2)cc1Nc1ccc2ncn(C)c(=O)c2c1 | -1.84 ± 0.14 | 0.173
27 | CNC(=O)c1cc(Oc2ccc(NC(=O)Nc3cc(C(C)(C)C)nn3-c3ccc4ncccc4c3)c(F)c2)ccn1 [Rebastinib (DCC-2036)] | 0.382 ± 0.34 | 0.37
28 | COc1cc2c(Oc3ccc4[nH]c(C)cc4c3F)ncnc2cc1OCCCN1CCCC1 [Cediranib (AZD2171)] | 0.6 ± 0.47 | 0.58
29 | CCCCOc1c(C(=O)c2c(F)cc(C)cc2F)c[nH]c2nncc1-2 | -0.865 ± 0.43 | 0.486
30 | Cn1cnc2c(F)c(Nc3ccc(Br)cc3F)c(C(=O)NOCCO)cc21 | -0.254 ± 0.15 | -1.09
31 | CC[C@@H]1C(=O)N(C)c2cnc(Nc3ccc(C(=O)N[C@H]4CC[C@H](N5CCN(CC6CC6)CC5)CC4)cc3OC)nc2N1C(C)C [Volasertib (BI 6727)] | -0.186 ± 0.53 | -0.0557
32 | C#Cc1cccc(Nc2ncnc3cc4c(cc23)OCCOCCOCCO4)c1 [Icotinib] | 0.676 ± 0.52 | -0.163
33 | O=c1c(O)c(-c2ccc(O)c(O)c2)oc2cc(O)cc(O)c12 [Quercetin] | 1.1 ± 0.51 | -0.0725
34 | Cc1cc(NC(=O)c2cccc(NC(=O)/C=C/CN(C)C)c2)ccc1Nc1nccc(-c2cccnc2)n1 | 0.657 ± 0.22 | -0.217
35 | N#CC1(c2ccc(NC(=O)c3cccnc3NCc3ccncc3)cc2)CCCC1 [Apatinib] | 0.121 ± 0.33 | 0.497
36 | N#C/C(=C\c1ccc(O)c(O)c1)C(=O)NCc1ccccc1 [AG-490 (Tyrphostin B42)] | -0.668 ± 1.4 | -0.0065
37 | COc1cc2nccc(Oc3ccc(NC(=O)C4(C(=O)Nc5ccc(F)cc5)CC4)cc3)c2cc1OC | 0.561 ± 0.36 | 0.457
38 | CC(C)n1nc(-c2cc3cc(O)ccc3[nH]2)c2c(N)ncnc21 [Torkinib (PP242)] | -0.546 ± 0.32 | 0.611
39 | CC[C@H](CO)Nc1nc(NCc2ccccc2)c2ncn(C(C)C)c2n1 [Roscovitine (Seliciclib,CYC202)] | 0.283 ± 0.3 | 0.0426
40 | Cc1cc(Nc2ncc(Cl)c(Nc3ccccc3S(=O)(=O)C(C)C)n2)c(OC(C)C)cc1C1CCNCC1 [Ceritinib (LDK378)] | 0.337 ± 0.65 | 0.032
41 | CC(C)CC(=O)Nc1n[nH]c2c1CN(C(=O)C1CCN(C)CC1)C2(C)C | 0.0889 ± 0.24 | 0.243
42 | C[C@@H](NC(=O)c1ncnc(N)c1Cl)c1ncc(C(=O)Nc2cc(C(F)(F)F)c(Cl)cn2)s1 | 0.647 ± 0.28 | -0.193
43 | C[C@@H]1COC(Nc2ccc3ncnc(Nc4ccc(OCc5nccs5)c(Cl)c4)c3c2)=N1 [Varlitinib] | 0.0259 ± 0.81 | -0.557
44 | Cc1ccc(S(=O)(=O)/C=C/C#N)cc1 | 0.177 ± 0.63 | -0.118
45 | Cc1c(NC(=O)OC[C@@H]2COCCN2)cn2ncnc(Nc3ccc4c(cnn4Cc4cccc(F)c4)c3)c12 | -2.76 ± 1.1 | -0.034
46 | COc1cc(Nc2ncc(F)c(Nc3ccc4c(n3)NC(=O)C(C)(C)O4)n2)cc(OC)c1OC [R406 (free base)] | 0.533 ± 0.55 | -0.334
47 | O=C1NC(=O)/C(=C/c2ccc3c(c2)OC(F)(F)O3)S1 | -0.962 ± 0.62 | -0.0198
48 | Cc1cc2c(F)c(Oc3ncnn4cc(OC[C@@H](C)OC(=O)[C@H](C)N)c(C)c34)ccc2[nH]1 | 0.531 ± 0.22 | 0.461
49 | CCCS(=O)(=O)Nc1ccc(F)c(C(=O)c2c[nH]c3ncc(Cl)cc23)c1F | 0.17 ± 0.093 | 0.333
50 | COc1c(C)c(C(=O)c2ccc(N)c(C(=O)O)c2)n2ccccc12 | 0.661 ± 0.44 | 0.093

Row | Compound | cell viability z-score within plate (FLX1) | difference in log2 fold change of viability [1]
51 | C=CC(=O)Nc1cccc(Oc2nc(Nc3ccc(N4CCN(C)CC4)cc3)ncc2Cl)c1 | -0.0359 ± 0.21 | -0.131
52 | NC(=O)c1ncn([C@@H]2O[C@H](CO)[C@@H](O)[C@H]2O)c1N [AICAR (Acadesine)] | 0.371 ± 0.82 | -0.0733
53 | Cc1ccc(Nc2nccc(N(C)c3ccc4c(C)n(C)nc4c3)n2)cc1S(N)(=O)=O [Pazopanib] | -0.34 ± 0.86 | 0.0453
54 | Cc1[nH]c(/C=C2\C(=O)Nc3ccccc32)c(C)c1CCC(=O)O [Orantinib (TSU-68, SU6668)] | 0.388 ± 0.61 | 0.216
55 | COc1ccc(F)c(F)c1C(=O)c1cnc(NC2CCN(S(C)(=O)=O)CC2)nc1N | 0.272 ± 0.44 | 0.247
56 | N=C(N)NC(=N)NCCc1ccccc1 [Phenformin HCl] | 1.08 ± 0.3 | -0.0569
57 | C=CC(=O)Nc1cccc(Nc2nc(Nc3ccc(N4CCN(C(C)=O)CC4)cc3OC)ncc2C(F)(F)F)c1 [Rociletinib (CO-1686, AVL-301)] | -0.855 ± 0.71 | -0.172
58 | Cc1c(NC(=O)c2ccc(C(C)(C)C)cc2)cccc1-c1cn(C)c(=O)c(Nc2ccc(C(=O)N3CCOCC3)cc2)n1 | 0.367 ± 0.26 | 0.119
59 | CCOc1ccn(-c2ccc(F)cc2)c(=O)c1C(=O)Nc1ccc(Oc2ccnc(N)c2Cl)c(F)c1 | -0.36 ± 1.2 | 0.114
60 | CC1(C)CNc2cc(NC(=O)c3cccnc3NCc3ccncc3)ccc21 [Motesanib Diphosphate (AMG-706)] | 0.0691 ± 0.21 | 0.326
61 | C=CC(=O)Nc1cccc(Nc2nc(Nc3ccc(NC4CN(CCF)C4)cc3OC)ncc2C(F)(F)F)c1 | -0.00318 ± 1.3 | -0.839
62 | O=C(c1cccc(Cl)c1F)N1CCN(Cc2cccc(Nc3nccs3)n2)CC1 | -0.394 ± 0.96 | -0.738
63 | CNC(=O)CN1CCC(Oc2cc3c(Nc4cccc(Cl)c4F)ncnc3cc2OC)CC1 [Sapitinib (AZD8931)] | 0.472 ± 0.47 | -0.745
64 | COc1cc(OC)c(/C=C/S(=O)(=O)Cc2ccc(OC)c(NCC(=O)O)c2)c(OC)c1 | 0.00703 ± 0.25 | 0.2
65 | N#Cc1c(NC(=O)c2cccc3ccccc23)sc2c1CCCC2 [JNK Inhibitor IX] | 0.195 ± 0.75 | 0.317
66 | O=C(NOCC(O)CO)c1cc(Br)c(F)c(F)c1Nc1ccc(I)cc1F (stereo unspecified) | 0.628 ± 0.22 | -1.06
67 | CCC[C@H](NC(=O)/C(C#N)=C/c1cccc(Br)n1)c1ccccc1 [Degrasyn (WP1130)] | -0.0534 ± 0.15 | 0.135
68 | NC(=O)c1ccc(N(C(N)=O)c2c(F)cccc2F)nc1-c1ccc(F)cc1F | -1.05 ± 0.15 | 0.256
69 | O=C(NOC[C@H](O)CO)c1ccc(F)c(F)c1Nc1ccc(I)cc1F | -1.16 ± 0.84 | -1.04
70 | CCN(CC)CCCCNc1ncc2cc(-c3cc(OC)cc(OC)c3)c(NC(=O)NC(C)(C)C)nc2n1 | -0.321 ± 0.21 | -0.527
71 | Cc1ccc(-n2nc(C(C)(C)C)cc2NC(=O)Nc2ccc(OCCN3CCOCC3)c3ccccc23)cc1 [Doramapimod (BIRB 796)] | 0.479 ± 0.82 | 0.496
72 | CCC(=O)Nc1cccc(Oc2nc(Nc3ccc(N4CCN(C)CC4)cc3OC)ncc2Cl)c1 | 0.708 ± 0.11 | -0.831
73 | CCS(=O)(=O)Nc1ccc2c(c1)/C(=C(/Nc1ccc(CN3CCCCC3)cc1)c1ccccc1)C(=O)N2 [Hesperadin] | -2.01 ± 0.23 | -0.105

Reference: the supplement of paper PMC9925115
